# Activity calls are given as the source filed them. Rule for the calls: active = hit-call score of the fitted dose curve at least 0.9, where 1 is the maximum; inactive = score below 0.9.
# Assays:
# [1] = target: Bile acid receptor (Homo sapiens) (UniProt Q96RI1); test: ATG_IR1_CIS: Attagene CIS-FACTORIAL HepG2 Assay for human Nuclear Receptor Subfamily 1 Group H Member 4 (NR1H4), IR1 submotif (AID 2282946); conditions: IR1 reporter transcription, actives raise or lower the signal
# Procedure, shortened: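 Readout: reporter transcript levels by RT-PCR with fluorescent capillary electrophoresis, from HepG2 cells transiently transfected with multiplexed cis-regulated reporters and dosed 24 h. Gain- or loss-of-signal fitted versus DMSO negative control.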
# [2] = ATG_ISRE_CIS: Attagene CIS-FACTORIAL HepG2 Assay for human Interferon Regulatory Factor 1 (IRF1) binding to an Interferon-Stimulated Response Element (ISRE) (AID 2282948); conditions: HepG2 ISRE cis-reporter (Attagene), mRNA transcription readout; actives raise or lower the signal
# Procedure, shortened: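 Multiplexed mRNA reporter readout in human liver HepG2 cells: cis-element-driven reporters transfected, compound added for 24 h, transcripts amplified, fluorescently labelled and sized by capillary electrophoresis; curve fitting bidirectional against DMSO.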
# [3] = ATG_M_32_CIS: Attagene CIS-FACTORIAL HepG2 Assay for M32 Transcription Factor (Internal Marker) (AID 2282949); conditions: HepG2 Attagene cis-factorial M32 reporter, mRNA; actives raise or lower the signal;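 note: background control marker of the multiplexed CIS panel rather than a real target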
# Procedure, shortened: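 Using DMSO as baseline, bidirectional curve fits were applied to reporter mRNA signals. These came from transiently transfected HepG2 cells exposed for 24 h, with RNA analysed by RT-PCR, FAM primer extension, HpaI digestion and CE.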
# [4] = ATG_M_06_CIS: Attagene CIS-FACTORIAL HepG2 Assay for M06 Transcription Factor (Internal Marker) (AID 2282950); conditions: HepG2 Attagene CIS-FACTORIAL M06 internal marker reporter; actives raise or lower the signal
# Procedure, shortened: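 Steps: transfect HepG2 with multiplexed cis-element reporter constructs; dose chemical 24 h; extract RNA with DNase treatment; reverse-transcribe, PCR-amplify, 6-FAM label, HpaI digest; separate fragments by capillary electrophoresis. Activity fitted both directions versus DMSO.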
# [5] = target: Hypoxia-inducible factor 1-alpha (Homo sapiens) (UniProt Q16665); test: ATG_HIF1a_CIS: Attagene CIS-FACTORIAL HepG2 Assay for human Hypoxia Inducible Factor 1 (HIF1A) (AID 2282951); conditions: HepG2 Attagene cis-factorial HIF1a reporter transcription; actives raise or lower the signal
# Procedure, shortened: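 Measures endogenous transcription-factor activity through cis-regulated reporter mRNA in HepG2. Cells dosed 24 h; transcripts quantified by RT-PCR with 6-FAM-labelled products separated by capillary electrophoresis; DMSO serves as negative control.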
# [6] = target: Hepatocyte nuclear factor 6 (Homo sapiens) (UniProt Q9UBC0); test: ATG_HNF6_CIS: Attagene CIS-FACTORIAL HepG2 Assay for human Hepatocyte Nuclear Factor 6 (HNF6) (AID 2282952); conditions: HepG2 Attagene cis-factorial HNF6 reporter transcription; actives raise or lower the signal
# Procedure, shortened: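 First, HepG2 cells were transfected with the multiplexed cis reporter library and dosed with chemical for 24 h. Next, RNA was reverse-transcribed, PCR-amplified and fluorescently labelled. Finally, HpaI-digested fragments were read by capillary electrophoresis.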
# [7] = target: Heat shock factor protein 1 (Homo sapiens) (UniProt Q00613); test: ATG_HSE_CIS: Attagene CIS-FACTORIAL HepG2 Assay for human Heat Shock Transcription Factor 1 (HSE) (AID 2282953); conditions: HepG2 HSE cis-reporter, Attagene RNA transcription; actives raise or lower the signal
# Procedure, shortened: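 Cells were transfected with cis-element-driven reporter constructs, dosed for 24 h, then total RNA was reverse-transcribed and reporter cDNA amplified, FAM-labelled and digested with HpaI. Fragments were resolved by capillary electrophoresis; gain or loss was fitted against DMSO.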
# [8] = target: Paired box protein Pax-6 (Homo sapiens) (UniProt P26367); test: ATG_Pax6_CIS: Attagene CIS-FACTORIAL HepG2 Assay for human Paired Box 6 (PAX6) (AID 2282956); conditions: HepG2 CIS-FACTORIAL PAX6 reporter transcription, RNA readout; actives raise or lower the signal
# Procedure, shortened: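 Fluorescent RT-PCR products separated by capillary electrophoresis report PAX6-linked promoter mRNA in HepG2 cells 24 h post-dose. Curves fitted bidirectionally, DMSO as negative control.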
# [9] = ATG_PXRE_CIS: Attagene CIS-FACTORIAL HepG2 Assay for human Pregnane X Receptor Element (PXRE) (AID 2282957); conditions: HepG2 Attagene CIS-FACTORIAL PXRE reporter, mRNA; actives raise or lower the signal
# Procedure, shortened: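 After a 24 h chemical incubation, total RNA from transfected HepG2 cells was reverse-transcribed and reporter cDNA amplified, FAM-labeled, HpaI-digested and sized by capillary electrophoresis. DMSO served as baseline for bidirectional curve fitting.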
# [10] = ATG_PPRE_CIS: Attagene CIS-FACTORIAL HepG2 Assay for human Peroxisome Proliferator-activated Response Element (PPRE) (AID 2282958); conditions: HepG2 PPRE cis-element reporter, Attagene transcription factor profiling; actives raise or lower the signal
# Procedure, shortened: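 Cells are first transfected transiently with the multiplexed reporter library, then dosed for 24 h. Total RNA is reverse-transcribed, amplified, fluorescently end-labeled and HpaI-cut before capillary electrophoresis; activity is fitted bidirectionally against DMSO controls.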
# [11] = ATG_RORE_CIS: Attagene CIS-FACTORIAL HepG2 Assay for human RAR-related Orphan Receptor Element (RORE) (AID 2282959); conditions: HepG2 Attagene cis-factorial RORE reporter, mRNA; actives raise or lower the signal
# Procedure, shortened: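 Cells were HepG2 carrying transfected cis-regulated reporter constructs, dosed for 24 hours. Total RNA was reverse-transcribed and reporter cDNA amplified, fluorescently labeled and sized by capillary electrophoresis. Activity was fitted bidirectionally relative to DMSO.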
# [12] = ATG_Sox_CIS: Attagene CIS-FACTORIAL HepG2 Assay for human SRY-box transcription factor (SOX) (AID 2282960); conditions: HepG2 Attagene cis-factorial SOX reporter, mRNA; actives raise or lower the signal
# Procedure, shortened: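 Transient MRTU transfection of HepG2; 24 h compound incubation; TriZol RNA, oligo(dT) RT, PCR, 6-FAM primer extension, HpaI cut, CE. Bidirectional fit, DMSO = baseline.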
# [13] = target: Transcription factor Sp1 (Homo sapiens) (UniProt P08047); test: ATG_Sp1_CIS: Attagene CIS-FACTORIAL HepG2 Assay for human Specificity Protein 1 (Sp1) (AID 2282961); conditions: HepG2 Sp1 cis-reporter transcription, actives raise or lower the signal
# Procedure, shortened: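 Endogenous Sp1 activity was gauged in human liver HepG2 cells bearing transfected reporter units under a cis-regulating promoter. After 24 h dosing, reporter mRNA was quantified by RT-PCR with capillary electrophoresis, and activity fitted bidirectionally versus DMSO.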
# [14] = ATG_SREBP_CIS: Attagene CIS-FACTORIAL HepG2 Assay for human Sterol Regulatory Element Binding (SREBP) (AID 2282962); conditions: HepG2 Attagene cis-factorial SREBP reporter, mRNA; actives raise or lower the signal
# Procedure, shortened: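 Endogenous factor activity is measured in HepG2 through multiplexed reporter units under cis-element control. Following a 24 h incubation, reporter transcripts are reverse-transcribed, PCR-amplified and sized by capillary electrophoresis; activity is fitted in both directions relative to DMSO.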
# [15] = ATG_TA_CIS: Attagene CIS-FACTORIAL HepG2 Assay for human TA Basal Promoter (AID 2282964); conditions: HepG2 Attagene CIS-factorial TA basal promoter reporter; actives raise or lower the signal
# Procedure, shortened: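 Steps: transfect HepG2 with MRTUs; dose 24 h; isolate RNA, DNase-treat, reverse-transcribe; PCR and FAM-label reporter cDNA; digest with HpaI 2h at 37 C; run capillary electrophoresis. Activity fitted both directions against DMSO.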
# [16] = ATG_TCF_b_cat_CIS: Attagene CIS-FACTORIAL HepG2 Assay for human T-Cell-Factor with beta-catenin (TCF/b-cat) (AID 2282965); conditions: HepG2 TCF/beta-catenin cis-reporter transcription, actives raise or lower the signal
# Procedure, shortened: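 Using capillary electrophoresis as the read-out, labelled reporter cDNA fragments from transiently transfected HepG2 were sized and quantified. Exposure lasted 24 hours; activity in either direction was referenced to DMSO.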
# [17] = ATG_GRE_CIS: Attagene CIS-FACTORIAL HepG2 Assay for human Glucocorticoid Response Elements (GRE) (AID 2282947); conditions: HepG2 GRE cis-reporter, Attagene multiplex mRNA; actives raise or lower the signal
# Procedure, shortened: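 HepG2, transient cis-reporter transfection, 24 h. Reporter mRNA: RT-PCR then CE, fluorescence. Fit both directions vs DMSO.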
# [18] = ATG_MRE_CIS: Attagene CIS-FACTORIAL HepG2 Assay for human Metal Responsive Element (MRE) (AID 2282954); conditions: HepG2 MRE cis-reporter transcription, Attagene multiplex; actives raise or lower the signal
# Procedure, shortened: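 Readout: capillary electrophoresis of 6-FAM-labelled, HpaI-digested RT-PCR reporter products. System: HepG2 cells carrying transient multiplexed cis reporters, dosed 24 h. Analysis: bidirectional fit, DMSO baseline.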
# [19] = ATG_PBREM_CIS: Attagene CIS-FACTORIAL HepG2 Assay for human Phenobarbital-responsive Enhancer Module (PBREM) (AID 2282955); conditions: HepG2 PBREM cis-reporter, Attagene multiplexed transcription; actives raise or lower the signal
# Procedure, shortened: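 Fluorescence of labelled reporter cDNA fragments, resolved by capillary electrophoresis, gives mRNA induction in transfected HepG2 cells treated for 24 h; DMSO serves as negative control and baseline.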
# [20] = target: Signal transducer and activator of transcription 3 (Homo sapiens) (UniProt P40763); test: ATG_STAT3_CIS: Attagene CIS-FACTORIAL HepG2 Assay for human Signal Transducer and Activator of Transcription 3 (STAT3) (AID 2282963); conditions: HepG2, Attagene cis-factorial STAT3 reporter transcription; actives raise or lower the signal
# Procedure, shortened: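 Uses human liver HepG2 transiently carrying cis-regulated reporter transcription units. Following 24 h dosing, reporter mRNA induction was detected by RT-PCR and capillary electrophoresis, analysed bidirectionally versus DMSO.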
# Hypoxia-inducible factor 1-alpha (Homo sapiens), sequence (Q16665 whole entry, looked up): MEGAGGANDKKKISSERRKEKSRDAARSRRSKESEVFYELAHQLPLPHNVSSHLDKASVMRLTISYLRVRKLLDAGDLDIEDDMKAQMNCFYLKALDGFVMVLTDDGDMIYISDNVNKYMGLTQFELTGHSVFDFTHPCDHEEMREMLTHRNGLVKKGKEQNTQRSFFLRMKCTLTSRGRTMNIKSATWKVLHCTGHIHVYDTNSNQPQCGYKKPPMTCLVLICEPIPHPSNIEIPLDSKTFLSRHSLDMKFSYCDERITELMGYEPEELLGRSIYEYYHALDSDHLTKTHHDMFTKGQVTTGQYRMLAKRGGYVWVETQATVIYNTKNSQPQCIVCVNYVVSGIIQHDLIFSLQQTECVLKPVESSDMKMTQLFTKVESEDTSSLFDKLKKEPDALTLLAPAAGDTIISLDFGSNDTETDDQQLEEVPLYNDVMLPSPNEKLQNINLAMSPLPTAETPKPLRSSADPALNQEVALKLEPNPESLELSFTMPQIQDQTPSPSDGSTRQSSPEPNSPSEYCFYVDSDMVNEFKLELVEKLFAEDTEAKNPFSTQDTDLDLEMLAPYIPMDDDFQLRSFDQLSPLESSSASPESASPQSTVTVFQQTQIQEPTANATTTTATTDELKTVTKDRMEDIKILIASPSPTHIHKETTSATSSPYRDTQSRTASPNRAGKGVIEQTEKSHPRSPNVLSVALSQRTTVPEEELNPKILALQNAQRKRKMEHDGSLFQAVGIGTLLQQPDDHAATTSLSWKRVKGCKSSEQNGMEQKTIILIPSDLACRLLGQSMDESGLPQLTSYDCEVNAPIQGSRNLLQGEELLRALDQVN
# Heat shock factor protein 1 (Homo sapiens), sequence (Q00613 whole entry, looked up, the tested form may be a part): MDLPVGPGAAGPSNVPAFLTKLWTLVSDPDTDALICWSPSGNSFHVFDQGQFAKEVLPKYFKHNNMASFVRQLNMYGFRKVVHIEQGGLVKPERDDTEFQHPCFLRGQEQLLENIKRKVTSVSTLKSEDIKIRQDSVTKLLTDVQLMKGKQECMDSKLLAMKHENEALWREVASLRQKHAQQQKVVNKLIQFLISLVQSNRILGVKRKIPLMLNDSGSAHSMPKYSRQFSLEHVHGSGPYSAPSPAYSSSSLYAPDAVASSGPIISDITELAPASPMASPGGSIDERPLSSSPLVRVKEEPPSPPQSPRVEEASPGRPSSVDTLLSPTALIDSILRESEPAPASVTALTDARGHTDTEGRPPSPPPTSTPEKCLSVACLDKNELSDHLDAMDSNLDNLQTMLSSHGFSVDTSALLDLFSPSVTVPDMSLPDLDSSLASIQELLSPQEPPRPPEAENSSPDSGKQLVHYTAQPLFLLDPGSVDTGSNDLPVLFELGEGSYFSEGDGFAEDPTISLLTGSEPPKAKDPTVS
# Paired box protein Pax-6 (Homo sapiens), sequence (P26367 whole entry, looked up): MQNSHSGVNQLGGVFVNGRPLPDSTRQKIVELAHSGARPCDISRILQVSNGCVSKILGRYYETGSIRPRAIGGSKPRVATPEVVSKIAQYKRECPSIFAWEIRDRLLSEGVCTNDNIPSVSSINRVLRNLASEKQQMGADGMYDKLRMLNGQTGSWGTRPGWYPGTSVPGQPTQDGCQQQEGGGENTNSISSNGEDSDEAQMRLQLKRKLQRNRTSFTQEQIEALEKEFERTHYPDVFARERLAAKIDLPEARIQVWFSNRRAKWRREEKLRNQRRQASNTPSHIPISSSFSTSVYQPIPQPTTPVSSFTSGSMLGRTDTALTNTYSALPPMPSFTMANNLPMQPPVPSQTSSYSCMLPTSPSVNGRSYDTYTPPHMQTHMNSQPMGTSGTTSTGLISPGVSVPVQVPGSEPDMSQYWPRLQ
# Signal transducer and activator of transcription 3 (Homo sapiens), sequence (P40763 whole entry, looked up): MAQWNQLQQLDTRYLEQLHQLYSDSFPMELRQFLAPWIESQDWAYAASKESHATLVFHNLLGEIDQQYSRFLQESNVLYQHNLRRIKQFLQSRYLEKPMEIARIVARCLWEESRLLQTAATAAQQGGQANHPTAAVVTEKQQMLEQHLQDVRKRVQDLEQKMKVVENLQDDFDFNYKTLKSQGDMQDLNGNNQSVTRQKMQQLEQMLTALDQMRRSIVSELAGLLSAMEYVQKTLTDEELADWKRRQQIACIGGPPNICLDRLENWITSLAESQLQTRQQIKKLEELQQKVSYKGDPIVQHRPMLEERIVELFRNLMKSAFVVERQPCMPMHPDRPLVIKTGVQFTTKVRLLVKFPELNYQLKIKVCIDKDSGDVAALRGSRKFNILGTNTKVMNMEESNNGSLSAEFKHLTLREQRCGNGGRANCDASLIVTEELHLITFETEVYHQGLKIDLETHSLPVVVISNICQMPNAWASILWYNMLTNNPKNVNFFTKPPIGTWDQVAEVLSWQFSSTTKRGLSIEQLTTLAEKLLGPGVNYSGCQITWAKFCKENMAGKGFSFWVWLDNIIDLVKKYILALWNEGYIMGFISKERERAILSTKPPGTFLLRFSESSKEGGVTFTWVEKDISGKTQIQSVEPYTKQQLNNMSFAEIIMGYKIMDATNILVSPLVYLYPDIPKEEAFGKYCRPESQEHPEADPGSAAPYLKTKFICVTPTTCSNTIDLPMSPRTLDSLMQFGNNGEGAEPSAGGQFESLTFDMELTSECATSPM
# Hepatocyte nuclear factor 6 (Homo sapiens), sequence (Q9UBC0 whole entry, looked up, the tested form may be a part): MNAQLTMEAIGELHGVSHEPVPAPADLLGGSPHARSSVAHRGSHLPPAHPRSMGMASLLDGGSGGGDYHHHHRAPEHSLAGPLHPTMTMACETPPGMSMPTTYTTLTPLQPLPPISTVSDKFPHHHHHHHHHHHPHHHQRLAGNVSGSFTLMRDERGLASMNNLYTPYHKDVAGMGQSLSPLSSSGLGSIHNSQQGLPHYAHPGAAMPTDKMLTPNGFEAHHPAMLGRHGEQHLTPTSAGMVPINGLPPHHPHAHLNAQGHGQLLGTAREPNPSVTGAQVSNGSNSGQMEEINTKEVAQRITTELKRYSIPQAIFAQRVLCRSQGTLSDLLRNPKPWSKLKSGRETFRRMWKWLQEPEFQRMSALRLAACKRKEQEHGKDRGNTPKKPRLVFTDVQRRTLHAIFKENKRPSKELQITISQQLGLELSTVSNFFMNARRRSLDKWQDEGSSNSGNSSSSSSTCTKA
# Transcription factor Sp1 (Homo sapiens), sequence (P08047 whole entry, looked up): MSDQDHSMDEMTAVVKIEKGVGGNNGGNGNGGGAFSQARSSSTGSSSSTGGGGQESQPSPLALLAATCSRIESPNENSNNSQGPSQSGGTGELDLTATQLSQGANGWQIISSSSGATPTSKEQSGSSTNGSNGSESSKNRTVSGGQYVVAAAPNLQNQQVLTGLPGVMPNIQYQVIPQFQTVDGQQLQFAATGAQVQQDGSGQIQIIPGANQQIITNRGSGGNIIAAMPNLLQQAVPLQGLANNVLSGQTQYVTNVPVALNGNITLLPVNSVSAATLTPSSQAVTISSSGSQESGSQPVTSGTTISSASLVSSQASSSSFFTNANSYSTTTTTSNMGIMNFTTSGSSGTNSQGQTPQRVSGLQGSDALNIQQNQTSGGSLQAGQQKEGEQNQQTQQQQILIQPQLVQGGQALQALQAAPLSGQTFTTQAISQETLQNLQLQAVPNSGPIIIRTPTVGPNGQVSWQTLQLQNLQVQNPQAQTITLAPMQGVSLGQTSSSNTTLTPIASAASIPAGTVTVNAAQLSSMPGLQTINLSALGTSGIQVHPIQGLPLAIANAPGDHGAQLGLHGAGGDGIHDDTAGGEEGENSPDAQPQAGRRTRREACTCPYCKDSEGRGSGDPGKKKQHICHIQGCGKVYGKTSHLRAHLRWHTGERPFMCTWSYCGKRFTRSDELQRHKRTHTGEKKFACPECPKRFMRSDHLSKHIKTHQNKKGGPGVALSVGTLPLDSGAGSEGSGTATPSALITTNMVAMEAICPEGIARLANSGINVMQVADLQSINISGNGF
# Bile acid receptor (Homo sapiens), sequence (Q96RI1 whole entry, looked up): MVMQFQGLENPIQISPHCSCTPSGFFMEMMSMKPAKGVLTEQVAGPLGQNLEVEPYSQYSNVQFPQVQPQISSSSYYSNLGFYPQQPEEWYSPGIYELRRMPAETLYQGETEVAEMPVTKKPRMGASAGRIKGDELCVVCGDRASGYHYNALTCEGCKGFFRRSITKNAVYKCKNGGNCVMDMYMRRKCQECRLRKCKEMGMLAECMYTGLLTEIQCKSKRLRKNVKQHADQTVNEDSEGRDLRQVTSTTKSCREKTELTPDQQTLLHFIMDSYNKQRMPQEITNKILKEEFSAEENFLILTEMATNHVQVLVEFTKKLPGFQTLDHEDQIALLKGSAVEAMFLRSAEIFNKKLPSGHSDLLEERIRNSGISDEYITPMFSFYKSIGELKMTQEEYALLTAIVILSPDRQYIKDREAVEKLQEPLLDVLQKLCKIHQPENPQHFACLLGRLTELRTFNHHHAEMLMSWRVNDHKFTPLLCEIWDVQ
compound,measurement,setting,value
CC(C)COC(=O)CCCCC(=O)OCC(C)C,outcome,[1],inactive
same,outcome,[2],inactive
same,outcome,[3],inactive
same,outcome,[4],inactive
same,outcome,[5],inactive
same,outcome,[6],inactive
same,outcome,[7],inactive
same,outcome,[8],inactive
same,outcome,[9],inactive
same,outcome,[10],inactive
same,outcome,[11],inactive
same,outcome,[12],inactive
same,outcome,[13],inactive
same,outcome,[14],inactive
same,outcome,[15],inactive
same,outcome,[16],inactive
CCCCCCCCCC[N+](C)(C)[O-],outcome,[17],inactive
same,outcome,[2],inactive
same,outcome,[3],inactive
same,outcome,[4],inactive
same,outcome,[5],inactive
same,outcome,[6],inactive
same,outcome,[7],inactive
same,outcome,[18],inactive
same,outcome,[8],inactive
same,AC50,[9],79 µM (active)
same,outcome,[10],inactive
same,outcome,[11],inactive
same,outcome,[14],inactive
same,outcome,[15],inactive
same,outcome,[16],inactive
O=C1CCCCC1,outcome,[17],inactive
same,outcome,[2],inactive
same,outcome,[3],inactive
same,outcome,[4],inactive
same,outcome,[5],inactive
same,outcome,[6],inactive
same,outcome,[7],inactive
same,outcome,[18],inactive
same,outcome,[19],inactive
same,outcome,[8],inactive
same,outcome,[9],inactive
same,outcome,[10],inactive
same,outcome,[11],inactive
same,outcome,[14],inactive
same,outcome,[20],inactive
same,outcome,[15],inactive
same,outcome,[16],inactive
CCOCCOCCO,outcome,[17],inactive
same,outcome,[2],inactive
same,outcome,[3],inactive
same,outcome,[4],inactive
same,outcome,[5],inactive
same,outcome,[6],inactive
same,outcome,[7],inactive
same,outcome,[18],inactive
same,outcome,[8],inactive
same,outcome,[9],inactive
same,outcome,[10],inactive
same,outcome,[11],inactive
same,outcome,[12],inactive
same,outcome,[13],inactive
same,outcome,[14],inactive
same,outcome,[20],inactive
same,outcome,[15],inactive
same,outcome,[16],inactive
O=Cc1ccccc1C=O,outcome,[17],inactive
same,outcome,[2],inactive
same,outcome,[3],inactive
same,outcome,[4],inactive
same,AC50,[5],26.2 µM (active)
same,outcome,[6],inactive
same,outcome,[7],inactive
same,outcome,[18],inactive
same,outcome,[8],inactive
same,outcome,[9],inactive
same,outcome,[10],inactive
same,outcome,[11],inactive
same,outcome,[12],inactive
same,outcome,[13],inactive
same,outcome,[14],inactive
same,outcome,[20],inactive
same,outcome,[15],inactive
same,outcome,[16],inactive
Cc1cn([C@H]2C=C[C@@H](CO)O2)c(=O)[nH]c1=O,outcome,[1],inactive
same,outcome,[2],inactive
same,outcome,[3],inactive
same,outcome,[4],inactive
same,outcome,[6],inactive
same,outcome,[7],inactive
same,outcome,[19],inactive
same,outcome,[8],inactive
same,outcome,[9],inactive
same,outcome,[10],inactive
same,outcome,[11],inactive
same,outcome,[12],inactive
same,outcome,[13],inactive
same,outcome,[14],inactive
same,outcome,[15],inactive
same,outcome,[16],inactive
O=C1O[C@H]([C@H](O)CO)C(O)=C1O,outcome,[17],inactive
same,outcome,[2],inactive
same,outcome,[3],inactive
same,outcome,[4],inactive
same,outcome,[5],inactive
same,outcome,[6],inactive
same,outcome,[7],inactive
same,outcome,[18],inactive
same,outcome,[19],inactive
same,outcome,[8],inactive
same,outcome,[9],inactive
same,outcome,[10],inactive
same,outcome,[11],inactive
same,outcome,[13],inactive
same,outcome,[14],inactive
same,outcome,[20],inactive
same,outcome,[15],inactive
same,outcome,[16],inactive
CCCC(=O)O,outcome,[17],inactive
same,outcome,[2],inactive
same,outcome,[3],inactive
same,outcome,[4],inactive
same,outcome,[5],inactive
same,outcome,[6],inactive
same,outcome,[7],inactive
same,outcome,[18],inactive
same,outcome,[19],inactive
same,outcome,[8],inactive
same,outcome,[9],inactive
same,outcome,[10],inactive
same,outcome,[11],inactive
same,outcome,[13],inactive
same,outcome,[14],inactive
same,outcome,[15],inactive
same,outcome,[16],inactive

# Source: PubChem BioAssay (EPA / NIEHS)
